The source of these data is PubChem BioAssay AID1445 (SRMLSC, 2008).

SMILES strings stand for the structures. In all, about 220,000 compounds went through this assay and about 910 (0.41%) were called active. What follows is part of a selection rich in actives, with near analogues and random picks from the rest. Entries with a potency or affinity are not part of this list. Values without a mark were called inactive.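 Rule for the calls: active = primary inhibition above the hit cutoff, then over 50% inhibition at one or more dose response concentrations (cut at about 23% in these data, passing the limit was not always enough); inconclusive = conflicting primary data, or primary hits not chosen for dose response; inactive = low primary inhibition, or under 50% at every dose.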

As a reminder, the inhibition is the drop in the measured response relative to a control, in per cent.

This experiment deals with Aminopeptidase N (Plasmodium falciparum (isolate 3D7)) (UniProt O96935). The experiment in a line: P. falciparum M1AAP inhibitors, biochemical, fluorogenic H-Leu-NHMec substrate, 1536-well (AID 1445).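 Note: plate controls were DMSO full reaction for no effect and no enzyme background for full effect.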 Conditions: recombinant M1AAP, H-Leu-NHMec fluorogenic kinetic assay; at 30 µM, active compounds read high unless noted.
Chain of Aminopeptidase N (Plasmodium falciparum (isolate 3D7)) (O96935 whole entry, looked up): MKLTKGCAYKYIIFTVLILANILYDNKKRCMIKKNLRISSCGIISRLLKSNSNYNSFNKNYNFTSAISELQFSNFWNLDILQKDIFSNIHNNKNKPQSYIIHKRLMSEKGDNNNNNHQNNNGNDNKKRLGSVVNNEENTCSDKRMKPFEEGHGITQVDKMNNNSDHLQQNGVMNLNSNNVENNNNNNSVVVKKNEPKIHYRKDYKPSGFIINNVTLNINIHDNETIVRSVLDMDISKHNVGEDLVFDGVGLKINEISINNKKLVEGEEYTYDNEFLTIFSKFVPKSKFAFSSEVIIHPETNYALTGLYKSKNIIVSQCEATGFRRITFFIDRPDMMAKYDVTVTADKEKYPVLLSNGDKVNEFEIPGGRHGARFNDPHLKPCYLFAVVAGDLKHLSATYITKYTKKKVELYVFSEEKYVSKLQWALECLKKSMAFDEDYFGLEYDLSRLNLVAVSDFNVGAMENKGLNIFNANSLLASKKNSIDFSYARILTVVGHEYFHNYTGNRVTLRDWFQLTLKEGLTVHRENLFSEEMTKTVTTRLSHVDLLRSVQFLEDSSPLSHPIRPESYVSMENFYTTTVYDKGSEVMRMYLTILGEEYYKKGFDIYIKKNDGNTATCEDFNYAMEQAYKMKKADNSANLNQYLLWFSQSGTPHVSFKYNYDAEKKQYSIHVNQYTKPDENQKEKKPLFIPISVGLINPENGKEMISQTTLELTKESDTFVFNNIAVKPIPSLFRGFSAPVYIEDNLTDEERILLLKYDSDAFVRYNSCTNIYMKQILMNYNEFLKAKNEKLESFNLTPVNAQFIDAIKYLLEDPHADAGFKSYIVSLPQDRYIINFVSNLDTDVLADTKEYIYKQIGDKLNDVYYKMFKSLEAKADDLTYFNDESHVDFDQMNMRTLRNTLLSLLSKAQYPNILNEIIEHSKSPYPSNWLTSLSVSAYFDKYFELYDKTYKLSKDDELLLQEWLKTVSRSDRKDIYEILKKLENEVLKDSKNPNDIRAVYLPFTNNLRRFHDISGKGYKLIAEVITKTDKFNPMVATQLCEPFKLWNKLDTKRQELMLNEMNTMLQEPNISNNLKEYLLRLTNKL
For the compound `CCOc1ccc(-c2nnc3ccc(SCC(=O)Nc4nc5ccccc5s4)nn23)cc1`, the inhibition is -0.15%. The same measure for `C[C@H](CCC(=O)O)[C@H]1CC[C@H]2[C@@H]3C(=O)C[C@@H]4CC(=O)CC[C@]4(C)[C@H]3CC(=O)[C@]12C`: 7.14%; for `O=C(C(=O)N1CCCc2ccccc21)c1cn(CC(=O)N2CCOCC2)c2ccccc12`: 1.02%. For `COc1ccc(Nc2cc(Cl)nc(N)n2)cc1` the value was 4.08%. As to `COc1ccc(CCNC(=O)COC(=O)c2ccc(N3CCCC3=O)cc2)cc1`, the inhibition is -2.72%. For `COc1cc(C(=S)N2CCOCC2)ccc1OC(=O)c1cc([N+](=O)[O-])cc([N+](=O)[O-])c1` the value was 4.71%; for `CC(=O)C1=C(O)C(=O)N(C2CCCCC2)C1c1ccccc1` (centres undefined), 10.2%. For the compound `COc1ccc(C(=O)O/N=C(\N)Cc2ccc([N+](=O)[O-])cc2)c(OC)c1`, the inhibition was 5.06%.

`Cc1ccc(C)c(CS(=O)(=O)c2cn(CC(=O)N3CCC(C)CC3)c3ccccc23)c1`: the inhibition was 9.18%. The same measure for `NS(=O)(=O)c1ccc(N/C=C\C(=O)c2ccncc2)cc1`: 13%; for `CC(c1cccs1)N(Cc1ccco1)C(=S)Nc1ccc(F)c(Cl)c1` (centres undefined): 4.95%. `Cc1ccc(C)c(-n2c(SCC(=O)NC(C(=O)O)C(C)C)nnc2-c2cccc(Cl)c2)c1` (centres undefined): the inhibition is 0.37%. The same measure for `COc1ccc2cc(C(=O)C3CCCN(C(=O)CSc4nnc(C)o4)C3)ccc2c1` (centres undefined): 12.3%; for `O=c1c2c(nc3nc(NCc4cccc(Cl)c4)[nH]n13)CCC2`: 9.8%; for `Cc1ccn2c(NCc3ccc4c(c3)OCO4)c(-c3ccc(O)cc3)nc2c1`: 3.37%. For the compound `CC1CCCN(C(=O)CSc2nnc(-c3ccc(S(=O)(=O)N4CCOCC4)cc3)n2C)C1` (centres undefined), the inhibition was 0.7%. For `O=C(NCc1ccccc1)C1CCN(C(=O)NCc2ccccc2)CC1` the value was 17.5%; for `Cc1oc(C(=O)O)cc1COc1ccc2c3c(c(=O)oc2c1)CCC3`, 5.26%; for `CCn1cc(C(=O)O)c(=O)c2cc(F)c(N/N=C/c3ccccc3[N+](=O)[O-])cc21`, -4.53%. For `O=C(CN(c1ccccn1)S(=O)(=O)c1ccccc1)Nc1ccccc1` the value was -0.68%; for `COc1cc2nc(C3CCC3)n(NC(=O)c3ccco3)c(=O)c2cc1OC`, 11.3%.

With `Cc1ccc(C)n1NC(=O)c1ccc(O)cc1`, the inhibition is 17%.

For the compound `CCOc1ccc(N2CC(=O)N/C2=N\c2nc(C)cc(C)n2)cc1`, the inhibition is 0.69%.

Take `CC1(C)Oc2ccc3ccc(=O)oc3c2-c2cnoc21`: the inhibition was 50.2%. For `O=S(=O)(Nc1nccs1)c1cc(Cl)ccc1Cl` the value was 25.8% (active); for `CC(NC(=S)Nc1ccc(F)cc1)C(c1cccs1)N1CCOCC1` (centres undefined), 1.91%. The same measure for `C=CCc1cccc(/C=N/NC(=O)c2ccccc2Br)c1O`: -2.15%. For `COC(=O)C1=C(N)Oc2cc(C)n(C)c(=O)c2C1c1ccc(Cl)cc1` (centres undefined) the value was -1.12%.

For `Cc1nc(CNC(=O)c2cc(COc3ccc(F)cc3Cl)on2)cs1`, the inhibition was 3.28%.

On to `O=C(NN1C(=O)/C(=C/c2cccs2)SC1=S)c1ccncc1`, for which the inhibition was 20.6%.

Regarding `CCOC(=O)COc1ccc(Br)cc1C1NC(=O)NC(C)=C1C(=O)NCc1ccccc1` (centres undefined), the inhibition was -5.37%.

For the compound `Cc1cc(C)n(-c2ccc(C(=O)OCC(=O)c3c(N)n(C)c(=O)n(C)c3=O)cc2)n1`, the inhibition is 4.93%. Regarding `COC(=O)c1cc(C(=O)OC)cc(N2C(=O)CC(NNC(=O)c3ccccc3Br)C2=O)c1` (centres undefined), the inhibition was 17.2%. For `NC1=NC(=O)/C(=C\c2ccco2)S1` the value was 9.69%; for `Cc1ccc(C)c(NC(=O)c2ccccc2NS(=O)(=O)c2cc([N+](=O)[O-])ccc2C)c1`, 8.58%; for `O=C(CSc1nc2c(sc3ccccc32)c(=O)n1CCCN1CCOCC1)NCC1CCCO1` (centres undefined), 1.22%.

Take `CC1(NC(=S)NCCCCCCNC(=S)NC2(C)CCS(=O)(=O)C2)CCS(=O)(=O)C1` (centres undefined): the inhibition is -1.81%. For `Cc1ccc(C2C(=O)N(C3CCC(C)CC3)CC(=O)N2C2CC2)cc1` (centres undefined) the value was 6.72%; for `Cc1cccc2cc(C#N)c(SCC#N)nc12`, 4.01%.

Regarding `O=C(O)CCc1ccc(-c2ccccc2)n1NC(=O)c1sc2ccccc2c1Cl`, the inhibition was 24.7% (active). Take `CNCc1ccccc1Sc1ccc(OC)cc1`: the inhibition is -3.58%.

On to `O=c1c(-c2nc3ccccc3s2)cccn1Cc1ccc(Cl)cc1`, for which the inhibition was 2.06%. For `Cc1ccc2nc(N3C(=O)C(O)=C(C(=O)c4cc5ccccc5o4)C3c3cccs3)sc2c1` (centres undefined) the value was 10.6%; for `CCn1c(SCC(=O)NCCc2ccccc2)nnc1-c1cccs1`, 8.15%; for `CCOCCCNC(=O)CCC(=O)NNc1nc2ccccc2c2nc(C)nn12`, 1.55%.

In the case of `O=C(N/N=C/c1cc(Cl)cc(Cl)c1O)c1ccncc1`, the inhibition is 29.6%. The same measure for `COc1ccccc1NS(=O)(=O)c1ccc(O)c(C(=O)OCC(=O)Nc2ccccc2F)c1`: -2.66%; for `CCOc1cc(OCC)nc(S(C)(=O)=O)n1`: 2.35%; for `CC1=NN(C(=O)Cc2ccc([N+](=O)[O-])cc2)C(O)(c2cccnc2)C1` (centres undefined): 7.72%. Take `CC(C)Cn1c(CN2C(=O)c3ccccc3C2=O)nc2ccccc2c1=O`: the inhibition is -3.16%. For `O=C(c1ccc(C(F)(F)F)cc1)C1CCCN(C(=O)CN2C(=O)CSC2=O)C1` (centres undefined) the value was -2.21%. With `COCCNc1nnc(SCC(=O)Nc2cc(-c3ccccc3)nn2-c2ccccc2)s1`, the inhibition is 8.39%.

As for `Cc1ccc(-n2c(C)nc3c(cnn3-c3ccc(C)c(C)c3)c2=O)cc1C`, the inhibition was 2.27%. The same measure for `CCOC(=O)c1cc(C(=O)c2ccccc2O)cn2c(=O)c3c(C)c(C)sc3nc12`: 13.9%; for `CCO[C@H]1OC(C(=O)N2CCOCC2)=C[C@@H](c2ccc(Br)cc2)[C@@H]1CCCO`: -2.33%; for `O=C(NC(Cc1ccccc1)c1nc2ccccc2[nH]1)C1CC(=O)N(c2ccc3c(c2)OCCO3)C1` (centres undefined): 26% (active). The same measure for `COc1ccccc1NC(=O)CN1CCN(C(=O)c2ccco2)CC1`: 1.53%; for `COc1ccc([N+](=O)[O-])cc1NC(=O)c1cc(C)c(C)o1`: 8.9%; for `O=C(NC1CCN(C(=S)NCCc2ccccc2)CC1)C1CCCCC1`: -6.9%.
